Bioassay records: PubChem, National Center for Advancing Translational Sciences (NCATS)
A selection: hits, their analogues and other compounds. The true share with any hit is near 4.6%.
TRHR enhancer = TRH receptor (human) allosteric enhancement; TRHR cells, fluo-8 calcium fluorescence, EC20 TRH enhancement; 360,000 tested, 0.66% active; P34981; enhancement, % at 2 µM; AID 493056; in the data active = enhancement above about 30%; also: 0% is about no effect
Target sequence (P34981 whole entry, looked up): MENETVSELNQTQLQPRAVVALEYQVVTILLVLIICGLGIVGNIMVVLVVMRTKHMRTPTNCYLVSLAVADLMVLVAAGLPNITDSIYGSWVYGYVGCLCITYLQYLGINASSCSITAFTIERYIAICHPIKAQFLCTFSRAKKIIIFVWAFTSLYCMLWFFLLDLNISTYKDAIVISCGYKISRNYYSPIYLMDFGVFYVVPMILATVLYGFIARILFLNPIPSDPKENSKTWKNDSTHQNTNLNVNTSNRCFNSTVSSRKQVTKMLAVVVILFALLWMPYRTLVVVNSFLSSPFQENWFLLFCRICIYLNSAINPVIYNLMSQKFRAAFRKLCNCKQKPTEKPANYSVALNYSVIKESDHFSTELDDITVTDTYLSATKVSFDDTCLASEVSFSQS
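Enhancer read-out: after compound pinning and an initial kinetic agonist-mode read, an EC20 of TRH (10 nM final) was injected and fluo-8 calcium signal (Ex 480/Em 530) followed at 1 s/cycle for 100 cycles in TRHR-expressing cells.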
TRHR agonist = activates the human TRH receptor | TRHR cells, calcium flux fluo-8, FDSS agonist mode | activation, % at 2 µM | 360,000 tested, 0.18% active; also: 0% is about no effect
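In this calcium-flux screen, cells bearing human TRHR are dye-loaded with fluo-8, baselined for 10 cycles, then exposed to library compounds; positive kinetic calcium responses during the agonist phase mark hits, with TRH as control.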
D1 antagonist = antagonists of human D1 dopamine receptor. activity change, negative = inhibition, % at 10 µM. AID 504652. HEK293 TREx D1 cells, calcium flux, dopamine EC80; stronger effect = lower value. P21728. 360,000 tested, 3.2% active; in the data active = activity change below about -30%; also: % is scaled to controls: 0 for no effect and ±100 for the full control effect
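Calcium flux readout: force-coupled, inducible Hek293 Trex D1 line, cells induced overnight at 30 C with tetracycline, dye-loaded 30–90 min at RT. Antagonism scored against EC80 dopamine challenge given 180 s after compound.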
D1 PAM = potentiators of human D1 dopamine receptor; 360,000 tested, 0.036% active; HEK293 TREx D1 cells, calcium flux, dopamine EC20 potentiation; P21728; potentiation, % at 10 µM; in the data active = potentiation above about 30%; also: 0% is about no effect
D1 ag = activates the human D1 dopamine receptor. HEK293 T-REx D1 cells, calcium flux, agonist mode. activation, % at 2 µM. 360,000 tested, 1% active. P21728; also: 0% is about no effect
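Tetracycline-induced HEK293 TREx D1 cells, force-coupled to calcium signalling, were dye-loaded with a no-wash calcium kit. Compound was pin-added after a 10 s baseline. Fluorescence was read kinetically at 1 cycle/s for 180 s, with calcium rises flagged as agonism.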
* = called active by the depositor. Rule as the data show it, unless noted: active = activation above about 30%; inactive = the rest.

What do the screens show for `CCS(=O)(=O)/N=C(\N)c1ccccc1`?
TRHR enhancer: 2; TRHR agonist: 0; D1 antagonist: 27; D1 PAM: -4; D1 ag: 1

Results for C/C(=N\NC(=O)c1ccc(Cl)c(Cl)c1)c1ccccn1 ?
TRHR enhancer: -2; TRHR agonist: 0; D1 antagonist: -38*; D1 PAM: -2; D1 ag: 4

What do the screens show for `Cc1ccc(S(=O)(=O)NCCC(=O)N2CCCCC2)cc1`?
TRHR enhancer: -5; TRHR agonist: 0; D1 antagonist: 3; D1 PAM: 0; D1 ag: -1

What do the screens show for `O=C(COc1cccnc1[N+](=O)[O-])Nc1ccc(Cl)c(S(=O)(=O)N2CCOCC2)c1`?
TRHR enhancer: 6; TRHR agonist: 0; D1 antagonist: -6; D1 PAM: -9; D1 ag: 3

How did CCn1ncc([N+](=O)[O-])c1C(=O)NC1CCCCC1 do in these assays?
TRHR enhancer: 3; TRHR agonist: 0; D1 antagonist: -16; D1 PAM: -1; D1 ag: 0

What do the screens show for `c1n[nH]c(SCCCCSc2ncn[nH]2)n1`?
TRHR enhancer: -1; TRHR agonist: 0; D1 antagonist: 10; D1 PAM: 2; D1 ag: 0

What do the screens show for `COCCN(C(=O)COC(=O)C1=COCCO1)c1c(N)n(Cc2ccccc2)c(=O)[nH]c1=O`?
TRHR enhancer: -6; TRHR agonist: 1; D1 antagonist: -61*; D1 PAM: -14; D1 ag: 3

How did COc1cc2c(=O)c(S(=O)(=O)c3ccc(C)cc3)cn(Cc3cccc(C)c3)c2cc1OC do in these assays?
TRHR enhancer: 5; TRHR agonist: 0; D1 antagonist: 8; D1 PAM: 0; D1 ag: 15

What do the screens show for `CC(Oc1cccc(Cl)c1)C(=O)Nc1nc(-c2ccccn2)cs1` (stereo not given)?
TRHR enhancer: 11; TRHR agonist: 1; D1 antagonist: -35*; D1 PAM: -6; D1 ag: 5

Results for O=C(/C=C/c1ccc(Cl)cc1Cl)Nc1cccc(S(=O)(=O)NC2=NCCC2)c1 ?
TRHR enhancer: 12; TRHR agonist: 1; D1 antagonist: -31*; D1 PAM: -8; D1 ag: 8

What do the screens show for `CC(=O)c1ccc(NC(=O)Nc2ccc([N+](=O)[O-])cc2)cc1`?
TRHR enhancer: -1; TRHR agonist: 2; D1 antagonist: -36*; D1 PAM: -3; D1 ag: 21

Results for NS(=O)(=O)c1ccc(CCNC(=O)c2cccc([N+](=O)[O-])c2)cc1 ?
TRHR enhancer: -3; TRHR agonist: 2; D1 antagonist: 5; D1 PAM: -2; D1 ag: 1

How did CCNC(=S)NNC(=O)c1cc(-c2ccccc2C)nc2ccccc12 do in these assays?
TRHR enhancer: -7; TRHR agonist: -1; D1 antagonist: -11; D1 PAM: 5; D1 ag: 1

Results for CCOC(=O)C1=C(C)n2c(s/c(=C/c3cccc([N+](=O)[O-])c3)c2=O)=NC1c1ccc(O)c(OC)c1 (stereo not given) ?
TRHR enhancer: 3; TRHR agonist: 3; D1 antagonist: -90*; D1 PAM: 2; D1 ag: 9

What do the screens show for `Cc1cc(=O)oc2c1c(C)nn2-c1cccc(Cl)c1`?
TRHR enhancer: -2; TRHR agonist: 0; D1 antagonist: -20; D1 PAM: 3; D1 ag: -1

What do the screens show for `Cc1ccc(C(=O)Nc2ccc(SC(F)F)cc2)s1`?
TRHR enhancer: -3; TRHR agonist: 1; D1 antagonist: -34*; D1 PAM: -5; D1 ag: 9

How did COc1ccc(-c2nnc3sc(CN4C(=O)c5ccccc5C4=O)nn23)cc1 do in these assays?
TRHR enhancer: 36*; TRHR agonist: 0; D1 antagonist: -5; D1 PAM: 2; D1 ag: 4

What do the screens show for `COc1ccc(-c2cn(CCC(=O)O)c(-c3ccc(Cl)nc3)n2)cc1`?
TRHR enhancer: -1; TRHR agonist: 0; D1 antagonist: 13; D1 PAM: -4; D1 ag: 0

What do the screens show for `S=C1NCCNC(=S)NCCOCCOCCN1`?
TRHR enhancer: 15; TRHR agonist: 1; D1 antagonist: -4; D1 PAM: -3; D1 ag: 1

How did COC(=O)c1cc(CNC(=O)c2ccc(O)c(Cl)c2)ccc1OC do in these assays?
TRHR enhancer: -3; TRHR agonist: 1; D1 antagonist: 7; D1 PAM: -3; D1 ag: 1

Results for CCOc1ccc(C(=O)Nc2ccc(N3CCN(C)CC3)cc2)cc1Br ?
TRHR enhancer: -11; TRHR agonist: 0; D1 antagonist: -35*; D1 PAM: -8; D1 ag: 4

Results for O=S(=O)(c1ccccc1)c1nc(-c2ccc(F)cc2)oc1N1CCOCC1 ?
TRHR enhancer: -2; TRHR agonist: 0; D1 antagonist: 22; D1 PAM: 4; D1 ag: -5

How did O=C(NC(Nc1nc2ccc([N+](=O)[O-])cc2s1)(C(F)(F)F)C(F)(F)F)c1ccccc1Cl do in these assays?
TRHR enhancer: -5; TRHR agonist: 8; D1 antagonist: -36*; D1 PAM: -2; D1 ag: 25

How did CCOC(=O)Cc1cc(-c2ccc(F)cc2)nc2ccc3ccccc3c12 do in these assays?
TRHR enhancer: 1; TRHR agonist: 1; D1 antagonist: -57*; D1 PAM: -11; D1 ag: 9

What do the screens show for `Cc1ccc(S(=O)(=O)NCCC(=O)N2CCCCCC2)cc1`?
TRHR enhancer: 15; TRHR agonist: 0; D1 antagonist: -36*; D1 PAM: -14; D1 ag: 4

Results for CCc1ccc(/C=N/n2c(COc3ccccc3)n[nH]c2=S)cc1 ?
TRHR enhancer: -21; TRHR agonist: -1; D1 antagonist: -5; D1 PAM: -4; D1 ag: 61*

Results for Cc1oc(C)c(C(=O)O)c1COc1ccc(C(=O)O)cc1 ?
TRHR enhancer: 14; TRHR agonist: 0; D1 antagonist: -23; D1 PAM: -5; D1 ag: 1

What do the screens show for `Cc1[nH]c2ccccc2c1/C=N/NC(=O)c1cc(-c2cccs2)[nH]n1`?
TRHR enhancer: 4; TRHR agonist: 0; D1 antagonist: -31*; D1 PAM: -13; D1 ag: 0

How did CCN1C(=O)/C(=C\N2CCN(C(=O)c3ccco3)CC2)SC1=S do in these assays?
TRHR enhancer: 0; TRHR agonist: 1; D1 antagonist: 6; D1 PAM: -1; D1 ag: 4

How did COc1ccc(C2(O)CCN(CC(=O)Nc3nccs3)CC2)c(OC)c1 do in these assays?
TRHR enhancer: 4; TRHR agonist: 0; D1 antagonist: -31*; D1 PAM: -20; D1 ag: 2
